Compounds with a hit are over-represented: about 14% of the library has one in this group of screens.
NS1 inh = influenza NS1 inhibition; Potency, µM (series often up to 46.1 µM), without a hit: at the highest dose activity, positive = more growth; hit rate 0.4% among 270,000; calls by dose curve; note: potency is the fitted concentration of half-maximal effect; actives are rising curves; nearly all actives have a fitted effect of over 50% in size
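Compounds were scored for reversing the slow growth caused by influenza A NS1 in S. cerevisiae, measured by optical density at 600 nm. Assay medium contained 2% galactose at pH 6.0; NS1-free yeast of the same strain were the positive control.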
CHX counter = counter-screen for Shiga toxin inhibitors: cycloheximide protein synthesis inhibition; cell reporter, cycloheximide protein synthesis inhibition counterscreen; max response, %; hit rate 12% among 300,000; in the data active = max response mostly above about 13%, no sharp cut-off; inactive = mostly below about 14%; note: read at 38.3 µM for the half of the compounds with a filed dose; 0% is about no effect
Giardia FBPA inh = inhibitors of Giardia lamblia fructose-1,6-bisphosphate aldolase. purified Giardia FBPA. Potency, µM (highest dose often 59.6 µM), for the others: at the highest dose activity, negative = inhibition, most hits filed as inhibitors. hit rate 0.71% among 290,000. AID 2451; note: potency is the fitted concentration of half-maximal effect; % is set by controls: 0 for no effect and ±100 for the full control effect; nearly all actives have a fitted effect of over 55% in size
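40 nM FBPA preincubated 10 min at RT with compound (up to 57.5 uM final), then substrate plus GAPDH/TPI/NAD/arsenate coupling and diaphorase/resazurin added. Fluorescence read after 20 min at RT, 525/598 nm.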
Shiga toxin inh = inhibitors of Shiga toxin in Vero cells. Vero cells, Shiga toxin protein synthesis inhibition reporter. inhibition, % at 38.7 µM. hit rate 9.2% among 290,000. AID 2315; in the data active = inhibition mostly above about 28%, no sharp cut-off; inactive = mostly below about 43%; note: 0% is about no effect
LmPK inh = blocks Leishmania mexicana pyruvate kinase activity; AID 1721; Potency, µM (doses to about 57.5 µM), inactives show at the top dose activity change, negative = inhibition, most hits filed as inhibitors; hit rate 0.37% among 290,000; purified LmPK, Kinase-Glo ATP luminescence, 1 h; note: potency is the fitted concentration of half-maximal effect; % is set by controls: 0 for no effect and ±100 for the full control effect
Target sequence (Q27686 whole entry, looked up): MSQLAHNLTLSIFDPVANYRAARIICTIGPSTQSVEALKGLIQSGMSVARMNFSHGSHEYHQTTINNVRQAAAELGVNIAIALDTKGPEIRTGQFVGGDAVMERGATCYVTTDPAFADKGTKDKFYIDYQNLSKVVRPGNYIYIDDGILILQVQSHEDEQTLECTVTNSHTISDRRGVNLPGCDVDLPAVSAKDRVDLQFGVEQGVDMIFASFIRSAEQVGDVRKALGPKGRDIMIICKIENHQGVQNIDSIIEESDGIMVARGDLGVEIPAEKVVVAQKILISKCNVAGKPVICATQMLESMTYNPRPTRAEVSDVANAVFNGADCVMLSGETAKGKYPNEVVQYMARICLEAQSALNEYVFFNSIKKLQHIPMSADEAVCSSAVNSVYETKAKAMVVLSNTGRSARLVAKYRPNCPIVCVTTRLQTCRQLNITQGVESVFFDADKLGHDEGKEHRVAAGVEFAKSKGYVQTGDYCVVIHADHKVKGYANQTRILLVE
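In 50 mM imidazole pH 7.2 with 7 mM MgCl2, LmPK (0.1 nM) turned over PEP (0.5 mM) and ADP (0.1 mM) for 1 h at room temperature. Luciferase read-out of ATP.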
* marks the source's active call; other numbers are inactive results; ? = inconclusive; / = no result given; + = active, no number; [ ] = another dose, or the depositor's remark. Unless noted, calls come from the whole dose curve; as a rule, active = well fitted curve in the direction sought with a large enough effect; inconclusive = small, poorly fitted or top-dose-only effect, or another doubt; inactive = no such curve, though single readings can be large; an effect the other way counts as inactive or inconclusive.

SMILES	NS1 inh	CHX counter	Giardia FBPA inh	Shiga toxin inh	LmPK inh
CCc1cccc(C)c1NC(=S)N(CCN(C)C)C(C)c1ccco1 (stereo unspecified)	-2%	-3	1%	-7	2%
Nc1c2c(nc3sc4c(c13)CCCC4)CCCCCC2	1%	2	6%	15	2%
COc1ccc(C(=O)NC2CC2)cc1OC1CCN(Cc2ccc(F)cc2F)CC1	1%	-2	3%	-12	3%
COc1ccc(Cc2nc(-c3ccccc3)no2)cc1	-20%	36*	8%	42*	-1%
CSc1ccccc1OCc1cc(C(=O)NCCc2ccco2)no1	-6%	35*	/	59*	-4%
COCCN=c1scc(C)n1/N=C/C1CC2C=CC1C2 (stereo unspecified)	/	13*	-5%	55	10%
CCOC(=O)c1cc(NC(=O)c2ccccc2)c(=O)oc1C(F)(F)F	/	27*	11%	16	-1%
CCC(C)(C)C(=O)Nc1nnc(CCc2ccccc2)s1	-5%	39*	-2%	80*	-2%
COc1ccccc1C(=O)Oc1ccccc1C(=O)Nc1ccccc1	-8%	23*	-4%	52*	3%
Cc1ccc(S(=O)(=O)N(C)C)cc1NC(=O)COC(=O)/C=C/c1cnc2ccccc2n1	/	13	3%	42	-4%
C[C@H]1[C@H](C)OC(=O)C[C@H](O)C[C@H](O)C[C@H](O)CC[C@H](O)[C@H](O)CC(=O)C[C@H](O)[C@H](C(=O)O)[C@H](O)C[C@H](O[C@@H]2O[C@@H](C)[C@H](O)[C@@H](N)[C@@H]2O)C=CC=CC=CC=CCCC=CC=C[C@@](C)(O)[C@H]1O	-42%	/	/	/	/
Cc1ccccc1-c1nnc(SCCC(=O)N2CCOCC2)o1	/	23*	7%	70*	1%
Cc1ccc(-c2nnc(SCCC(=O)N3CCOCC3)o2)cc1	/	32*	2%	52	-3%
Cc1ccccc1N1CCN(CC(=O)Nc2nc(C)c(C(=O)N(C)C)s2)CC1	7%	5	?	-14	-6%
Cc1ccc(/C=N/N=C/c2ccc(C)s2)s1	-6%	71*	1%	+	-10%
CCOc1ccc2nc(SCC(=O)c3ccc(Cl)s3)sc2c1	1%	0	-12%	-2	-3%
COc1ccc(C2C(CC(=O)O)=C(O)C(=O)N2c2ccccc2)cc1 (stereo unspecified)	?	28*	-2%[12.9 µM]	38*	2%
CC(C)c1ccc(N=C2N=C(N)c3ccccc32)cc1	-7%	80*	-17%	118*	-8%
CCOc1ccc2nc(SCC(=O)NCc3ccco3)sc2c1	-21%	18*	2%	45	0%
Cc1ccc(S(=O)(=O)c2nc(S(C)(=O)=O)sc2N2CCCCC2C)cc1 (stereo unspecified)	-7%	2	/	-10	1%
CCN(CC)CCCCn1c(-c2ccccc2)nc2c(NCc3ccccc3)nc(C)nc21	/	/	7%	/	/
Cc1ccc2[nH]c3c(NCc4ccco4)ncnc3c2c1	-175%	19*	2%	87*	1%
NC1=NC(=Nc2ccc(Br)cc2)c2ccccc21	-19%	26*	-19%	62*	-4%
C[C@@]12CC[C@H]3[C@@H](CC[C@H]4C[C@@H](O)CC[C@]43C)[C@H]1CC[C@@H]2C(=O)C[C@H](O)C(F)(F)F	-11%	/	/	/	/
Cn1c(N)c(C(=O)COC(=O)CSc2ccccc2)c(=O)n(C)c1=O	6%	16*	-4%	27	0%
SMILES	NS1 inh	CHX counter	Giardia FBPA inh	Shiga toxin inh	LmPK inh
Cc1nn(C)c(C)c1CCC(=O)N1CCCC(C(=O)c2cccc(OC(C)C)c2)C1 (stereo unspecified)	-4%	12	4%	40	-9%
Cc1ccccc1NC(=O)OCc1ccccc1	-10%	28*	4%	59*	-7%
CSc1ccccc1OCc1cc(C(=O)NCc2cnc(C)cn2)no1	-20%	7	/	-5	-6%
Cc1nc2sc(C)c(C)c2c(=O)o1	-5%	-3	-24%	-9	0%
CCCCN1C[C@H](Cc2ccccc2)[C@@H](CC(=O)Nc2ccccc2)C1=O	-14%	-2	6%	-2	14%
CC(c1ccc(F)cc1)n1c(-c2ccc3ccccc3n2)n[nH]c1=S (stereo unspecified)	-6%	-4	/	-7	11µM*
Cc1ccc(C)c(OC(=O)CN2C(=O)c3ccccc3C2=O)c1	-18%	2	10%	/	6%
COc1cccc(N/N=C/c2cccc(Br)c2O)c1	4%	30*	-10%	88*	-6%
O=C(c1coc(=O)c(Br)c1)N1CCCc2ccccc21	9%	40*	?	74*	6%
O=C(CN1CCN(Cc2ccccc2)CC1)Nc1nnc(C(F)(F)F)s1	23%	8	-25%	/	0%
O=C(CSc1nnc(NC(=O)c2ccccc2F)s1)NC1CCCC1	?	27*	5%	65*	-10%
O=S(=O)(c1ccccc1)N1CCC2(CCN(Cc3nccs3)CC2)CC1	/	/	13%	/	/
Cc1cccc(C(=O)OCC(=O)N(C)c2ccccc2)c1C	-26%	14*	8%	35*	-4%
Cc1ccc(C(c2sc3ncnn3c2O)N2CCCCC2)cc1 (stereo unspecified)	?	10*	-10%	37*	6%
CC1(C)CC(=O)C(C(c2ccc(Br)cc2)C2C(=O)CC(C)(C)CC2=O)C(=O)C1	-7%	-3	5%	-11	2%
COc1ccc(-c2cc(C)no2)cc1S(=O)(=O)Nc1cccc(CN2CCCC2)c1	10%	8	/	-10	3%
CC(C)(C)c1ccc(C(=O)NCC(=O)OCC(=O)Nc2ccccc2[N+](=O)[O-])cc1	-34%	41*	-10%	45*	4%
O=C(O)c1ccc(S(=O)(=O)N2CCN(c3ccccn3)CC2)cc1	0%	1	24%	2	-11%
COc1ccc(/C=C2\N=C(SC)N(C)C2=O)cc1	-20%	12*	-12%	18	?
CC(C)Cn1c(N)c(/C=N/NC(=O)c2ccc(Cl)cc2)c(=O)n(C)c1=O	-51%	-5	10%	-5	1%
C/C=C/OC(=O)NC(c1cccc(C)c1)[C@@]1(C(=O)OCC)CCCC1=O (stereo partly specified)	/	/	0%[12.9 µM]	/	/
CCC(Cc1ccccc1)NS(=O)(=O)c1c(C)nc2scc(C)n2c1=O (stereo unspecified)	4%	-6	/	-11	1%
O=C(Nc1ccc(C(=O)N2CCCCC2)cc1)c1ccc(Br)cc1	-11%	9	-9%	39	-1%
COc1ccc([C@@H]2[C@@H]3C(=O)N(C(C)(C)C)C(=O)[C@@H]3[C@]3(C)C(=O)N(c4ccc(C)cc4)C(=O)N23)cc1	-10%	-2	-3%	-3	-2%
COc1ccccc1NS(=O)(=O)c1cc(N)ccc1N1CCCCC1	11%	1	-10%	-2	-2%
COC(=O)c1ccc(CNC(=O)CSc2nc3ccccc3[nH]2)cc1	1%	-5	-3%	-13	0%
CCCc1noc(-c2ccc(-c3ccccc3)cc2)n1	-63%	66*	-4%	146*	-9%
O=C(N/N=C/C1CC=CCC1)c1ccc(O)cc1O (stereo unspecified)	5%	71*	-4%	34	-6%
O=C(CCSc1nnc(-c2ccco2)o1)N1CCOCC1	/	17	7%	52	-1%
Cc1ccc(-c2nc(-c3ccccc3)no2)cc1	2%	38*	6%	64*	?
